# High-throughput results from PubChem BioAssay.
# The list is not random: actives were taken first. Their share in the collection is about 8%.
# KB-V1 cytotox: kills drug-selected multidrug resistant KB-V1 cells; 400,000 tested, 3.4% active; Potency, µM (titrated, usually from 46.1 µM), most hits filed as cytotoxic; KB-V1 MDR cells viability, CellTiter-Glo, 72 h; AID 1347076; note: % is set by controls: 0 for no effect and ±100 for the full control effect; nearly all actives have a fitted effect of over 60% in size
#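 Cytotoxicity via CellTiter-Glo luminescence after 72 h compound exposure at 37 degrees C. Cells: drug-selected KB-V1 line, DMEM phenol-red free plus 10% FBS. Compounds tested at multiple concentrations; normalized data fitted to concentration-effect curves.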
# MCF10A rerep: DNA re-replication induction in MCF 10a cells | Potency, µM (doses to about 46.1 µM), for inactives: at the top dose activity, positive = re-replication, hits mostly activators | 350,000 tested, 2.9% active | AID 624296 | MCF 10A DNA re-replication, Hoechst nuclear intensity, 48 h; note: % of control where 0% means no effect; nearly all actives have a fitted effect of over 50% in size
# HT1080-NT tox: kills 2HG-producing HT-1080-NT fibrosarcoma cells | AID 686970 | HT-1080-NT fibrosarcoma viability, CellTiter-Glo ATP luminescence, 48 h | Potency, µM (doses to about 46.1 µM), without a hit: at the top dose activity, negative = less viability, usual class: cytotoxic | 360,000 tested, 1.6% active;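 note: NT is the 2HG producing partner of a matched IDH1 knockdown line; 0% = DMSO-treated cells and -100% = media-only wells without cells; nearly all actives have a fitted effect of over 55% in size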
#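 A 48-hour cytotoxicity screen used HT-1080-NT cells plated 2 hours before compound delivery. ATP-based CellTiter-Glo luminescence measured viability, normalized to DMSO and no-cell controls.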
# SW480 rerep: inducers of DNA re-replication in SW480 colon cancer cells; SW480 DNA re-replication, Hoechst DNA content imaging, 48 h; Potency, µM (highest dose often 46.1 µM), inactives show at the top dose re-replication activation, actives largely listed as activators; 340,000 tested, 1.8% active; AID 624297; note: % of control where 0% means no effect; nearly all actives have a fitted effect of over 55% in size
#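 Quantitative HTS format with DMSO vehicle controls; 48 hr drug incubation at 37 C, then 40 min Hoechst staining and scanning imager measurement at 405 nm excitation.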
# HT1080 IDH1KD tx: kills HT-1080 cells with IDH1 knockdown; Potency, µM (doses to about 46.1 µM), inactives show at the highest dose activity, negative = toxicity, hits mostly cytotoxic; 360,000 tested, 2% active; HT-1080 IDH1 knockdown viability, ATP luminescence, 48 h; AID 686971;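 note: 0% = DMSO wells and -100% = cell-free medium wells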
#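 In this qHTS, HT-1080 cells depleted of IDH1 are exposed for 48 h at 37 °C to compound titrations. Toxicity is scored from CellTiter-Glo luminescence, with DMSO as full viability and medium alone as none.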
# KB-3-1 tox: KB-3-1 parental cell cytotoxicity; KB-3-1 viability, CellTiter-Glo ATP luminescence, 72 h; 400,000 tested, 1.4% active; Potency, µM (titrated, usually from 46.1 µM), usual class: cytotoxic; AID 1347075; note: % is set by controls: 0 for no effect and ±100 for the full control effect; nearly all actives have a fitted effect of over 60% in size
#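 Cells are dispensed, compounds pinned in, plates held at 37 °C for 72 h, then CellTiter-Glo is added and luminescence read after 10 minutes. Cell line: parental KB-3-1 in phenol-red-free DMEM, 10% FBS.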
# * = called active by the depositor; i = inactive; ? = inconclusive; · = no result given; ! = a repeat was not active; [ ] = dose if it differs, or a comment. Calls come from the whole dose curve; as a rule, active = well fitted curve in the direction sought with a large enough effect; inconclusive = small, poorly fitted or top-dose-only effect, or another doubt; inactive = no such curve, though single readings can be large; an effect the other way counts as inactive or inconclusive. Potency is the fitted concentration of half-maximal effect.
SMILES,KB-V1 cytotox,MCF10A rerep,HT1080-NT tox,SW480 rerep,HT1080 IDH1KD tx,KB-3-1 tox
O=C(Nc1ccc(C(F)(F)F)cc1)c1cc(S(=O)(=O)NC2CCCCCC2)ccc1F,18µM*,·,·,·,·,?
COc1ccccc1N1CCN(CCCC(=O)c2ccc(F)cc2)CC1,i,1%,-16%,9%,-16%,i
COc1ccc(/C=C/C(=O)Nc2cc(C(F)(F)F)ccc2Cl)cc1OC,21µM*,1%,4%,-5%,6%,i
COc1cccc(/C=N/NC(=O)CN2CC(c3ccccc3)CC2=O)c1O (configuration not stated),?,?,?,7.3µM*,?,?
Cc1ccc(C(=O)N(C)CC(=O)Nc2ccc(Cl)c(C(F)(F)F)c2)cc1S(=O)(=O)N1CCCCC1,?,21µM*,?,?,?,?
Cc1ccc(N/N=C/c2ccncc2)cc1,i,25%,?,7%,?,i
CCN(CC)C(=O)c1sc(NC(=O)C2c3ccccc3Oc3ccccc32)c(C(=O)OC(C)C)c1C,i,·,·,·,·,i
O=C(OCc1cccc(C(F)(F)F)c1)c1cc([N+](=O)[O-])ccc1N1CCOCC1,?,8%,-15%,5%,-22%,i
NC(=O)CSc1nc2ccccc2n1Cc1ccccc1,i,1%,-4%,-2%,2%,i
CCOC(=O)Nc1ccc2c(c1)N(C(=O)N1CCN(C)CC1)c1ccccc1S2,i,-177%[0.0737 µM],-18%,-2%,-2%,i
COc1ccc(S(=O)(=O)N2CCc3ccccc32)cc1NC(C)=O,?,8.2µM*,9.2µM*,?,?,23µM*
O=c1cc(O)c(-c2ccc(Cl)cc2)c(Cl)[nH]1,i,-10%,-5%,-9%,-4%,i
COc1ccc(CNC(=O)C[C@H]2C(=O)N(Cc3ccc(OC)cc3)C[C@@H]2Cc2ccccc2)cc1,13µM*!,-2%,0%,8%,0%,i
CNC(=S)N1CCC(n2cnc3ccccc32)CC1,i,-12%,4%,-10%,?,i
C=CCCc1ccc(C#N)c(SCc2c(C(=O)OCC)c3cc(OC(C)=O)c(Br)cc3n2C)n1,2.6µM*,20%,?,?,-13%,?
Fc1ccc(CCn2c(Cn3c(-c4cnccn4)nc4ccccc43)nc3ccccc32)cc1,?,·,-21%,·,-14%,?
Cc1nc(C)c2c(=O)cc(-c3ccccc3)[nH]c2n1,3.2µM*,7.9µM*,10µM*,8.9µM*,8.9µM*,7.1µM*
COc1ccccc1C1=NOC(Cn2c(=O)c3c(ncn3C)n(C)c2=O)C1 (configuration not stated),i,20%,-2%,1%,-3%,i
Cc1n[nH]c(C)c1CCc1nc2c3ccccc3nc(SCC(=O)Nc3ccc(F)cc3)n2n1,i,·,·,·,·,i
Cc1nn(Cc2ccccc2)c(C)c1NC(=O)c1cc(-c2ccc3c(c2)OCO3)on1,i,9.2µM*,?,0%,-22%,?
CCOC(=O)C1CCCN(S(=O)(=O)c2ccc(Br)c(OC)c2)C1 (configuration not stated),i,?,0%,-4%,-1%,i
CCC(C)(C)c1nnc(NC(=O)c2cccc([N+](=O)[O-])c2)s1,21µM*,-4%,-16%,16%,-9%,i
COc1ccc(N2CCN(C(=O)CNS(=O)(=O)c3ccc(Br)s3)CC2)cc1,?,?,-14%,0%,-8%,i
O=C(CSc1nnc(-c2ccccc2Cl)n1Cc1ccco1)Nc1ccc2c(c1)OCCO2,i,5%,-5%,15%,-4%,i
O=C(Nc1ccc(Cl)cc1)Nc1ccccc1C(=O)O,i,25%,-14%,?,?,i
SMILES,KB-V1 cytotox,MCF10A rerep,HT1080-NT tox,SW480 rerep,HT1080 IDH1KD tx,KB-3-1 tox
CC(=O)c1ccc(NC(=O)c2cc(CC(C)C)nc3ccccc23)cc1,i,0.82µM*,1%,-2%,-11%,i
C=CCn1c(=N)n(CC(=O)c2ccc(Cl)cc2)c2ccccc21,i,?,-18%,20%,-28%,i
COc1cc(-c2cc(NC(C)=O)c3ncc(-c4ccccc4)n3c2)cc(OC)c1OC,?,·,?,·,?,i
Cc1ccc(N2C(=O)CN(Cc3sccc3C)C2=S)cc1C,16µM*,?,9%,0%,8%,?
CN(CC(=O)Nc1ccc(Cl)c(C(F)(F)F)c1)C(=O)c1ccc(OCC2CCCO2)cc1 (configuration not stated),7.3µM*,14%,-15%,11%,?,?
Cc1ccc(N/C=C/C(=O)c2sc(-c3ccccc3)nc2C)cc1,?,9.2µM*,?,14%,?,?
COc1ccc(Br)c(C(=O)Nc2cccc(S(=O)(=O)N3CCOCC3)c2)c1,i,-5%,-2%,-14%,0%,i
CCOc1ccc(-n2c(C)cc(/C=N/N(C)C)c2C)cc1,i,11%,-7%,3%,0%,i
Cc1ccsc1C1Nc2ccccc2C(=O)N1O (configuration not stated),?,1%,-3%,16µM*,-1%,i
COc1ccc2[nH]cc(/C=C/C(=O)c3ccccc3)c2c1,i,?,18µM*,?,18µM*,i
Cc1cc(C)c(OCC(=O)OCC(=O)N2CCN(C(=O)c3ccco3)CC2)c(C)c1,i,2%,8%,2%,11%,i
CCn1c(SCc2nc(-c3ccc(OC)c(OC)c3)no2)nnc1-c1cccs1,9.2µM*,16%,0%,0%,-25%,i
O=C(Cc1ccc(Cl)cc1)Nc1ccc(SC(F)F)cc1,21µM*,?,-1%,-35%,-7%,?
COCC(=O)N1CCC(Oc2ccc(C(=O)NCCc3ccncc3)cc2)CC1,i,0%,13%,-8%,17%,i
